In PubChem BioAssay one finds z-score and composite z-score data, which are given here for 9 compounds.

Test [1] in a line: compound effects on lung adenocarcinoma cell viability – A549, calcein-AM fluorescence, 48 h, basal, profiling panel (AID 1162). Note: test concentration not given here. As to conditions: higher = more signal.
A short description of test [2]: compound effects on differentiated 3T3-L1 adipocyte viability – cell-based, 3T3-L1 adipocytes, calcein-AM fluorescence, 48 h, basal, profiling panel (AID 1163). Note: test concentration not given here. The settings on record: 3T3-L1 adipocytes viability, higher = more signal.
Test [3] in a line: compound effects on hepatocellular carcinoma cell viability – HepG2, calcein-AM fluorescence, 48 h, basal, profiling panel (AID 1164). Note: test concentration not given here. The settings on record: higher = more signal.
Test [4] can be described thus: compound effects on multiple myeloma cell viability – MM1S, calcein-AM fluorescence, 48 h, basal, profiling panel (AID 1165).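 Note: viability of MM1S multiple myeloma cells under basal unstimulated conditions; test concentration not given here.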 The settings on record: higher = more signal.
Test [5] in a line: calcein-AM signal in unstimulated myeloma cells – cell-based, calcein-AM fluorescence, 48 h, PK04 Diversity Set, profiling panel (AID 1166).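 Note: cells grown under basal conditions without added stimulus; test concentration not given here.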 The settings on record: RPMI8226 myeloma viability, higher = more signal.
The nature of test [6]: JC-1 mitochondrial signal, unstimulated HepG2 cells – cell-based, JC-1 fluorescence, 24 h, 100 nL compound, profiling panel (AID 1167). Note: test concentration not given here. As to conditions: HepG2 mitochondrial potential, higher = more signal.
Test [7] in a line: JC-1 mitochondrial signal, unstimulated adipocytes – cell-based, JC-1 fluorescence, 3T3-L1 adipocytes, 24 h, 100 nL compound, profiling panel (AID 1168). Note: test concentration not given here. As to conditions: JC-1 mitochondrial fluorescence, higher = more signal, called active from +8 up or from −8 down.
The nature of test [8]: JC-1 mitochondrial signal, unstimulated myeloma cells – cell-based, JC-1 fluorescence, RPMI8226, 24 h, 100 nL compound, profiling panel (AID 1169). Note: test concentration not given here. As to conditions: JC-1 mitochondrial potential fluorescence, higher = more signal.
Test [9] can be described thus: JC-1 mitochondrial signal, unstimulated MM1S myeloma – cell-based, JC-1 fluorescence, 24 h, 100 nL compound, profiling panel (AID 1170). Note: test concentration not given here. The settings on record: MM1S mitochondrial potential, higher = more signal.
The nature of test [10]: resazurin metabolic signal in A549 cells – cell-based, resazurin fluorescence, 24 h, PK04 Diversity Set, profiling panel (AID 1171). Note: test concentration not given here. The settings on record: A549 viability, higher = more signal, called active from +8 up or from −8 down. (Alamar Blue is a resazurin reagent that responds to reducing activity.)
Test [11] in a line: resazurin metabolic signal in HepG2 cells – cell-based, resazurin fluorescence, 24 h, PK04 Diversity Set, profiling panel (AID 1172). Note: test concentration not given here. The settings on record: HepG2 viability, higher = more signal.
The nature of test [12]: budding yeast growth changes without added modifier – OD600, strain BY4716, 24 h, basal condition, primary screen (AID 1173). As to conditions: S. cerevisiae BY4716 growth, OD600, 24 h; higher = more signal, called active from +8 up or from −8 down.
Test [13] can be described thus: viability profiling in MM1S myeloma cells – cell-based, resazurin fluorescence, basal, 24 h, PK04 Diversity Set, profiling panel (AID 1174). Note: test concentration not given here. As to conditions: higher = more signal, called active from +8 up or from −8 down.
Test [14] addresses Dihydroorotate dehydrogenase (quinone), mitochondrial (Plasmodium falciparum (isolate 3D7)) (UniProt Q08210). The test is described as follows: inhibition of P. falciparum DHODH – biochemical, C-terminal His tag, absorbance 600 nm, primary screen (AID 1175).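 Note: recombinant parasite enzyme with a five histidine tag at its C terminus; test concentration not given here.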 As to conditions: PfDHODH enzyme, DCIP absorbance 600 nm; higher = more signal, called active from +8 up or from −8 down.
The nature of test [15]: inhibition of PAO1 biofilm formation – strain PAO1, LB-PBS medium, absorbance 600 nm, primary screen (AID 1176). Note: test concentration not given here. The settings on record: P. aeruginosa PAO1 growth/biofilm, A600, 12 h; higher = more signal.
Test [16] can be described thus: growth modulation of vineyard yeast isolate – strain RM11-1a, OD600, basal, 24 h, primary screen (AID 1177).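 Note: cultures grown under basal conditions with no added stressor; test concentration not given here.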 As to conditions: S. cerevisiae RM11-1a growth, OD600, 24 h; higher = more signal, called active from +8 up or from −8 down.
Test [17] can be described thus: growth of efflux-deficient E. coli DRC39 – strain DRC39, OD650, 24 h, E. coli filamentation inducers, primary screen (AID 1178).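 Note: growth measured as culture turbidity by optical density at 650 nm; test concentration not given here.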 As to conditions: E. coli DRC39 acrAB, higher = more signal, called active from +8 up or from −8 down.
Test [18] in a line: growth of efflux-deficient E. coli DRC39 – strain DRC39, OD650, 48 h, E. coli filamentation inducers, primary screen (AID 1179).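 Note: screen aims at cell division blockers that make cells filament.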 As to conditions: E. coli DRC39 delta-acrAB growth, higher = more signal, called active from +8 up or from −8 down.
Test [19] can be described thus: viability profiling in RPMI8226 myeloma cells – cell-based, resazurin fluorescence, basal, 24 h, PK04 Diversity Set, profiling panel (AID 1180).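 Note: RPMI8826 multiple myeloma cell line at 5000 cells per well; test concentration not given here.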 As to conditions: higher = more signal.
Test [20] addresses E3 ubiquitin-protein ligase XIAP (Homo sapiens) (UniProt P98170). The test is described as follows: small molecules binding XIAP protein – biophysical, small-molecule microarray, fluorescence 635 nm, primary screen (AID 1181).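 Note: score merges 667 nm emission and signal to noise over triplicate slides.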 The settings on record: higher = more signal.

Structures are written as SMILES. The source made the active and inactive calls. Unless noted, the rule behind the calls is not given here.

E3 ubiquitin-protein ligase XIAP (Homo sapiens), sequence (P98170 whole entry, looked up): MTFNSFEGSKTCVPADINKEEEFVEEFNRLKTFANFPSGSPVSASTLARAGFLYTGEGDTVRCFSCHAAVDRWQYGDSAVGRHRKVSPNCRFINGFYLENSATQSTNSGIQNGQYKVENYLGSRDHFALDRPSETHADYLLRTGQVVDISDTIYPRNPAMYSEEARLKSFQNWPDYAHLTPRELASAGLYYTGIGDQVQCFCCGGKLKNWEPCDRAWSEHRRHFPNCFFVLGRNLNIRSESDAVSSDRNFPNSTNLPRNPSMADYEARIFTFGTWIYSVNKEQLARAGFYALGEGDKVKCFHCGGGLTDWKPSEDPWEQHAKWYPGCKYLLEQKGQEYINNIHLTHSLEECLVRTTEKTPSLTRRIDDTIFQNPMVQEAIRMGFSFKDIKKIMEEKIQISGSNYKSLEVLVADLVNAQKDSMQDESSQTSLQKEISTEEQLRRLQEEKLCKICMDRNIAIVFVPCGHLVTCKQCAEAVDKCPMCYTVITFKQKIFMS
Dihydroorotate dehydrogenase (quinone), mitochondrial (Plasmodium falciparum (isolate 3D7)), sequence (Q08210 whole entry, looked up): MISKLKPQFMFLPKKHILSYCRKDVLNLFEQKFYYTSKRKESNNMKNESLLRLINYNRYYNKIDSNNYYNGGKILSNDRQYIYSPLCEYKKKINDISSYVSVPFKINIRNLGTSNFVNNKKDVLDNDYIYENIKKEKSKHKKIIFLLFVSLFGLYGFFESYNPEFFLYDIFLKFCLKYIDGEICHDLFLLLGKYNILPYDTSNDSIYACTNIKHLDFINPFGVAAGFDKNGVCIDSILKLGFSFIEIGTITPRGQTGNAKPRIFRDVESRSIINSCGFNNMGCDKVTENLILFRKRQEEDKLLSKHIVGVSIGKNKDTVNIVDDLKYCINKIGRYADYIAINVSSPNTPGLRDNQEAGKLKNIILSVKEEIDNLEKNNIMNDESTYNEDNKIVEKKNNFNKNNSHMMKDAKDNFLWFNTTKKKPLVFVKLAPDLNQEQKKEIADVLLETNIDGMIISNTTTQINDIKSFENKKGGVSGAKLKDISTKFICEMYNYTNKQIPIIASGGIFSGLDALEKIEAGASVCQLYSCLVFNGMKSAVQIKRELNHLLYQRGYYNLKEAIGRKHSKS

Regarding `CC(=O)OC[C@H]1O[C@H](CC=NOC(C)CN2CCCc3nc(C)c(C)cc32)C=C[C@@H]1OC(C)=O` (stereo not given in full), the z-score in [1] is -0.234; in test [2] it was 0.114; in [3], -0.806; in test [4] it was -2.94; in test [5], -0.639; in test [6], -0.706. Moreover, the z-score in test [7] is 0.264 (inactive); in [8], -0.131; in [9], -0.188; in test [10], -0.135 (inactive); in test [11], -0.368; in test [12], -0.494 (inactive). Moreover, the z-score in test [13] was 0.161 (inactive); in test [15], -0.373 (inactive); in test [16], 0.634 (inactive); in test [17], 0.603 (inactive); in test [18], -0.147 (inactive); in test [19], 0.12. Moreover, the composite z-score is 0.159 (inactive) in test [14] and 0.145 in test [20].
In the case of `O=C1C=C[C@@H](O)[C@@H]2[C@@H]3C(=O)N(Cc4ccccc4)C(=O)[C@@H]3CC[C@@H]12`, the z-score was 0.698 in [1]; 0.594 in test [2]; 1.33 in [3]; -0.134 in test [4]; -0.73 in test [5]; 1.42 in test [6]. Also, the z-score in test [7] is -0.125 (inactive); in test [8], -0.057; in test [9], -0.05; in test [10] it was -0.754 (inactive); in [11] it was -0.178; in [12], -0.459 (inactive). Moreover, the z-score in test [13] is 0.183 (inactive); in test [15] it was 0.647 (inactive); in [16], -0.83 (inactive); in test [17], 0.479 (inactive); in test [18] it was 0.116 (inactive); in test [19], -0.242. Also, the values for the composite z-score in test [14] and in [20] were -0.136 (inactive) and -0.0566, respectively.
For `COC(=O)CC=C[C@@H](C)[C@@H](C=NOC(C)CN1CCCCc2nc(C)c(C)cc21)NS(=O)(=O)c1ccc(C)cc1` (stereo not given in full), the z-score is -0.366 in test [1]; 0.61 in test [2]; 0.0477 in test [3]; 0.0238 in test [4]; -0.141 in [5]; -0.246 in test [6]. The z-score in test [7] is -0.442 (inactive); in [8], -1.02; in test [9], -0.0131; in [10] it was -0.204 (inactive); in test [11], -0.194; in test [12] it was 0.434 (inactive). Further, the z-score in test [13] was -0.71 (inactive); in test [15] it was 0.0525 (inactive); in test [16] it was -0.472 (inactive); in test [17] it was 0.424 (inactive); in test [18], 0.607 (inactive); in test [19] it was 0.0077. Besides, the values for the composite z-score in [14] and in test [20] were -0.069 (inactive) and -0.244, respectively.
Take `C=CC[C@@H]1C=C[C@H](ON=C(C)CCN2CCCc3nc(C)c(C)cc32)[C@@H](CO)O1`: the z-score in test [1] is 0.226; in [2], -0.0137; in test [3], 0.0526; in [4] it was -2.03; in [5], -1.06; in test [6] it was -0.276. The z-score in test [7] is 0.0489 (inactive); in test [8], -0.989; in test [9], -0.455; in [10], -0.246 (inactive); in test [11], 0.394; in [12], 0.529 (inactive). For the same compound, the z-score in [13] was -0.0956 (inactive); in [15] it was 0.936 (inactive); in test [16] it was 0.662 (inactive); in test [17], 0.382 (inactive); in [18], -0.0088 (inactive); in test [19] it was -0.0021. Moreover, the values for the composite z-score in test [14] and in [20] were -0.267 (inactive) and 1.07, respectively.
With `CC(CCN1CCCCc2nc(C)c(C)cc21)=NO[C@H](C)c1cn([C@@H]2COC[C@H]2O)nn1`, the z-score in test [1] was 0.368; in test [2] it was -0.807; in test [3], 0.251; in test [4], 0.287; in test [5] it was 0.0323; in test [6], 0.0457. The z-score in test [7] is 0.229 (inactive); in [8] it was 1.18; in [9], -0.992; in test [10], -0.454 (inactive); in test [11], 0.404; in test [12], 1.62 (inactive). Besides, the z-score in [13] was -1.64 (inactive); in [15], -0.561 (inactive); in [16], 0.811 (inactive); in test [17], 0.715 (inactive); in test [18], 0.821 (inactive); in [19], -0.256. The composite z-score in test [14] was -0.21 (inactive); in test [20], 0.256.
`CCC1=NOC(CCC2CC(OC(=O)NCc3cccc4c3OCO4)CC3(CCCC(COC(=O)NCCc4ccc(Cl)cc4)O3)O2)C1` (stereo not given): the z-score in test [1] was -0.584; in test [2] it was -0.55; in test [3], -0.303; in test [4] it was 0.396; in test [5] it was -0.961; in test [6], -0.803. In addition, the z-score in test [7] was 0.453 (inactive); in test [8], 0.0772; in [9], -0.398; in test [10] it was 0.137 (inactive); in test [11] it was 0.22; in [12] it was 0.519 (inactive). The z-score in [13] was -0.0555 (inactive); in test [15], 0.52 (inactive); in test [16], 0.0088 (inactive); in [17] it was 0.137 (inactive); in test [18], 0.377 (inactive); in test [19], 0.73. Moreover, the composite z-score in test [14] is -0.362 (inactive); in test [20], -0.0476.
Take `CC(C)CN1CCc2nc(-c3ccccc3)c3c(c2C1)CO[C@@H](C)C3`: the z-score in test [1] was 1.2; in test [2] it was -0.274; in test [3], 0.0114; in [4], 0.639; in test [5] it was -0.409; in [6], 0.462. In addition, the z-score in [7] is 0.0658 (inactive); in test [8], -0.0878; in test [9], 0.708; in [10], -0.139 (inactive); in test [11], -0.622; in [12], -1.33 (inactive). For the same compound, the z-score is 1.21 (inactive) in test [13]; -0.588 (inactive) in test [15]; 0.697 (inactive) in [16]; -0.838 (inactive) in [17]; -0.0811 (inactive) in test [18]; 0.829 in [19]. In addition, the composite z-score in [14] is 0.638 (inactive); in test [20] it was -0.22.
On to `CCOC(=O)[C@H](Cc1ccccc1)NC(=O)CCC1CC(OC(=O)NCc2cccc3ccccc23)CC2(CCCC(COC(=O)NCC3CCCCC3)O2)O1` (stereo not given in full), for which the z-score in [1] is 0.391; in test [2], 0.146; in test [3], -0.574; in [4] it was -0.0497; in test [5], -0.68; in test [6] it was -0.00703. Besides, the z-score in test [7] was -0.00973 (inactive); in test [8] it was -0.198; in [9], -0.296; in test [10], 0.684 (inactive); in test [11] it was 1.21; in test [12], -0.424 (inactive). Besides, the z-score in [13] was 1.43 (inactive); in test [15], 0.143 (inactive); in [16] it was -0.104 (inactive); in test [17], -0.475 (inactive); in test [18], 0.481 (inactive); in test [19] it was 0.0833. Moreover, the figures for the composite z-score in test [14] and in [20] were -0.105 (inactive) and 0.0424, respectively.
Turning to `COc1ccc(O[C@H]2C=C[C@@H](c3ccccc3)O[C@@H]2COC(=O)CCC(C)=NOC[C@@H](O)COCc2ccco2)cc1`, the z-score in [1] was 0.944; in test [2], 0.651; in test [3], 0.599; in test [4] it was -1.89; in [5] it was 0.107; in test [6], -0.918. Also, the z-score is 0.0665 (inactive) in [7]; -0.313 in [8]; -1.12 in test [9]; 0.402 (inactive) in test [10]; 0.206 in test [11]; -1.06 (inactive) in test [12]. Also, the z-score in [13] is -1.11 (inactive); in test [15] it was -0.0903 (inactive); in test [16], -1.48 (inactive); in test [17], -0.129 (inactive); in [18], -0.902 (inactive); in test [19], 0.37. The composite z-score in test [14] is -2.35 (inactive); in test [20], 0.122.
